Laboratory results: the supplement of paper PMC3334620
Over roughly 33,000 sequences, “E-score (-0.5 to 0.5)” has its median near -0.016; the highest 2% begin near 0.32. Many of the other results were omitted from the sample, so the highest values are more common in it than they were.

The sequences below were run against T1, Stp1 (UniProt B3LFK1) (assay: PBM E-score (8-mer binding enrichment) (E-score (-0.5 to 0.5)); higher = stronger / more preferred TF binding). Conditions: protein concentration: 200 nM; construct: GST-full length.
T1 sequence: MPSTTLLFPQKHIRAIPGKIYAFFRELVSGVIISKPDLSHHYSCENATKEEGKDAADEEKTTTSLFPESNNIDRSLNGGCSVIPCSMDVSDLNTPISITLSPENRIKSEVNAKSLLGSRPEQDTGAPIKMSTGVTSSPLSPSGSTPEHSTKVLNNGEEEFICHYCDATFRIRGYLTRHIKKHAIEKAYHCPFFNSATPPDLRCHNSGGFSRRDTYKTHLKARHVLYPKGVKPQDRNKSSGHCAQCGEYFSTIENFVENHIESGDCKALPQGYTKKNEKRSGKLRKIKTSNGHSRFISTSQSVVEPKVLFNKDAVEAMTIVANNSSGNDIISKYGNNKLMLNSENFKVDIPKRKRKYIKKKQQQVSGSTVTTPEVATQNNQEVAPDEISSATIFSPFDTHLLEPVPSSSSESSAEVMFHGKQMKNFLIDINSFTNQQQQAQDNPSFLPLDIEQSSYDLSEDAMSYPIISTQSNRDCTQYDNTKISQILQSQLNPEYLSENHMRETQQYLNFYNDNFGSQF
Procedure: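 Universal 'all 10-mer' protein binding microarrays (Agilent AMADID 015681) probed with GST-tagged S. cerevisiae TFs (full-length or DBD) made by in vitro transcription/translation (PURExpress), about 100-200 nM. Bound TF was detected with fluorescent anti-GST. Each ungapped 8-mer (which stands for itself and its reverse complement) is scored by the PBM enrichment score (E-score), a modified Wilcoxon-Mann-Whitney statistic from -0.5 to +0.5, computed with the Universal PBM Analysis Suite. Scale: above 0.35 generally sequence-specific binding.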

In order of rising “PBM E-score” value:
1. AGGGCTAT  -0.325
2. AGGCTTGC  -0.31
3. GCAGGAGA  -0.303
4. ATGCAGGA  -0.258
5. CCCCCGTA  -0.238
6. CCCCTAAA  -0.228
7. ATCAGGGA  -0.201
8. ACCTAGCC  -0.186
9. CGCCCGTA  -0.183
10. AACCTGTC  -0.17
11. CTGCTGCA  -0.169
12. CCCGCACC  -0.149
13. AGACCATC  -0.131
14. GCGCCCCC  -0.129
15. CTCAGAAG  -0.0989
16. CGAACCTC  -0.0892
17. CCTCACCA  -0.0872
18. ACGCCGGG  -0.0857
19. AGGCTTCA  -0.0829
20. CTCGACAA  -0.0792
21. CTGCTTAC  -0.0697
22. GCACTCGA  -0.0637
23. CAGCGCGA  -0.0618
24. CACCTTTA  -0.0604
25. CTCGAAAG  -0.053
26. ACCTATGG  -0.0452
27. CCGCCCTA  -0.041
28. AATCCTGT  -0.037
29. CAAACTTG  -0.0331
30. AGTTGATG  -0.0271
31. CTTCCCAC  -0.0242
32. ACACCGTA  -0.0212
33. AGGCCGTC  -0.0198
34. CGATGATC  -0.0137
35. ACCGCACA  -0.0115
36. AACGCACA  -0.0113
37. CAGCGCGC  -0.00184
38. AAGTGACG  -0.00161
39. TATGCATA  0.00403
40. CTTCAAGC  0.0107
41. TACTGTAA  0.021
42. CCGCCACG  0.0257
43. CTCAATTC  0.0345
44. CGGCTTGA  0.0356
45. ACAACAAT  0.0375
46. AACAGCGT  0.0405
47. CCGGCTAC  0.0509
48. CGCTTGGC  0.0526
49. AACCTATG  0.053
50. CGGCTTAG  0.0549
51. ATCGGCGA  0.0557
52. CAGATTGC  0.057
53. CTTGCCTC  0.0687
54. ATCTACAC  0.0776
55. ACTTTACG  0.0861
56. ACCGCACC  0.0883
57. ACGCGCGA  0.105
58. GCGCCCAA  0.119
59. CCTAACAG  0.121
60. CTCGGCGA  0.123
61. ACGCCCTA  0.127
62. AGCCGAGG  0.142
63. TCGGCTAA  0.145
64. GATTTAAC  0.148
65. ACAAATGC  0.155
66. AAGCGCGG  0.171
67. ATTGATTG  0.178
68. GTGCCTAA  0.184
69. TGGCTTAA  0.193
70. CACGCACG  0.203
71. ACGCCGAA  0.21
72. CGGCTTCC  0.211
73. CCCGCACG  0.222
74. ACGGCTAG  0.235
75. CCGCCGTC  0.255
76. ATCGGCGG  0.262
77. ATTGATTC  0.265
78. CTGCGCGC  0.269
79. GGGCGCGA  0.28
80. ACGCCACA  0.295
81. CTCGGCAC  0.3
82. GCGGCTAA  0.304
83. GCGGCTAC  0.305
84. ATGCGCGG  0.307
85. AGGCCGTG  0.307
86. AGGCGCGC  0.308
87. CGGCTTAA  0.318
88. GCGCCACA  0.334
89. ATTGATTA  0.338
90. ATCGGCGC  0.342
91. GCGCCCTA  0.342
92. ACGGCTAT  0.349
93. GCGCCCCA  0.353
94. AGGCGCGG  0.355
95. AACGCACG  0.36
96. CGGCTTCA  0.368
97. CGGCTTGC  0.37
98. ACGGCTAA  0.377
99. CTCGGCGC  0.382
100. AGGCGCGA  0.392
101. ACGGCTAC  0.407
102. ACGCCGTC  0.41
103. CCGCCGTA  0.42
104. GCCGCACC  0.449
105. GCCGCACA  0.452
106. ACGCCGTA  0.471
107. CGGCGCGC  0.475
108. CGGCGCGA  0.477
109. ACGCCGTG  0.485
